# Reference: the supplement of paper PMC12350171
# Structures can show the parent of a compound that is named as a salt.
# System: Haemophilus parainfluenzae
# Assay: growth AUC normalised to DMSO control (fraction of control); higher = less growth inhibition, active = hit call of the paper
# Details: 20 µM;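 active = AUC significantly below DMSO controls by Student t-fit with adjusted P under 0.01; inactive = not significantly reduced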
# Procedure, shortened: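 Pathogens passaged twice anaerobically were inoculated at a starting OD578 of 0.01 into pre-reduced mGAM plates with drug at 20 μM and 1% DMSO, sealed with breathable membranes. Haemophilus parainfluenzae medium was supplemented with hemin and NAD. OD578 was read hourly for 24 h, with three biological replicates. Growth-curve AUC was computed by the trapezoidal rule up to the exponential-to-stationary transition and normalised to DMSO controls on the same plate.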
row,Compound,growth AUC normalised to DMSO control
1,CCN(CC)CCOC(=O)C(c1ccccc1)C1CCCCC1 (centres undefined) [Drofenine hydrochloride],0.992 (inactive)
2,Nc1nc(N)nc(-c2cc(Cl)ccc2Cl)n1 [Irsogladine maleate],1.01 (inactive)
3,N=C(N)NC(=N)NCCc1ccccc1 [Phenformin hydrochloride],1.04 (inactive)
4,CNC(C)CCC=C(C)C (centres undefined) [Isometheptene mucate],0.97 (inactive)
5,O=C1CN(/N=C/c2ccc([N+](=O)[O-])o2)C(=O)N1 [Nitrofurantoin],0.369 (active)
6,C[C@H]1[C@H](NC(=O)/C(=N\OC(C)(C)C(=O)O)c2csc(N)n2)C(=O)N1S(=O)(=O)O [Aztreonam],0.0582 (active)
7,CC(C(=O)O)c1cccc(Oc2ccccc2)c1 (centres undefined) [Fenoprofen calcium salt dihydrate],0.945 (inactive)
8,CO[C@@]1(NC(=O)CSCC#N)C(=O)N2C(C(=O)O)=C(CSc3nnnn3C)CS[C@@H]21 [Cefmetazole sodium salt],0.0246 (active)
9,NS(=O)(=O)c1cc2c(cc1Cl)N=C(CSCc1ccccc1)NS2(=O)=O [Benzthiazide],0.987 (inactive)
10,CN1[C@@H]2CC[C@H]1C[C@@H](OC(=O)c1c[nH]c3ccccc13)C2 [Tropisetron hydrochloride],1 (inactive)
11,CN[C@@H]1[C@H](O)[C@H](NC)[C@H]2O[C@@]3(O)C(=O)C[C@@H](C)O[C@H]3O[C@@H]2[C@H]1O [Spectinomycin dihydrochloride],0.117 (active)
12,C[C@]12CC[C@H]3[C@@H](CCC4=CC(=O)CC[C@@]43C)[C@@H]1CC[C@@H]2C(=O)CO [Deoxycorticosterone],1.04 (inactive)
13,CCC(C)(CN(C)C)OC(=O)c1ccccc1 (centres undefined) [Amyleine hydrochloride],1.01 (inactive)
14,CC[C@@H]1C(=O)OC[C@@H]1Cc1cncn1C [Pilocarpine nitrate],0.981 (inactive)
15,Cc1cc(N)c2ccccc2[n+]1CCCCCCCCCC[n+]1c(C)cc(N)c2ccccc21 [Dequalinium dichloride],0.907 (inactive)
16,N=c1nc(N2CCCCC2)cc(N)n1O [Minoxidil],1.03 (inactive)
17,Cc1ccccc1OCC(O)CO (centres undefined) [Mephenesin],0.93 (inactive)
18,Cn1c(=O)c2c(ncn2CC(=O)O)n(C)c1=O [Acefylline],0.969 (inactive)
19,CC(=O)N(O)CCCCCNC(=O)CCC(=O)N(O)CCCCCNC(=O)CCC(=O)N(O)CCCCCN [Deferoxamine mesylate],1.07 (inactive)
20,Cc1oncc1C(=O)Nc1ccc(C(F)(F)F)cc1 [Leflunomide],0.978 (inactive)

row,Compound,growth AUC normalised to DMSO control
1,NCCNCCNCCNCCN [Tetraethylenepentamine pentahydrochloride],0.971 (inactive)
2,C#C[C@]1(O)CC[C@H]2[C@@H]3CCc4cc(O)ccc4[C@H]3CC[C@@]21C [Ethinylestradiol],1.04 (inactive)
3,C[C@H](CS)C(=O)N1CCC[C@H]1C(=O)O [Captopril],1.05 (inactive)
4,C#CCN(C)CCCOc1ccc(Cl)cc1Cl [Clorgyline hydrochloride],0.943 (inactive)
5,NS(=O)(=O)c1cc(C(=O)O)c(NCc2ccco2)cc1Cl [Furosemide],1 (inactive)
6,CCN(CC)CCOC(=O)C1(C2CCCCC2)CCCCC1 [Dicyclomine hydrochloride],0.87 (inactive)
7,CC(C)(C)NCC(O)COc1cccc2c1CCC(=O)N2 (centres undefined) [Carteolol hydrochloride],0.985 (inactive)
8,CCN(CC)CCCC(C)Nc1c2ccc(Cl)cc2nc2ccc(OC)cc12 (centres undefined) [Quinacrine dihydrochloride hydrate],0.879 (inactive)
9,Cc1c(N)c(=O)n(-c2ccccc2)n1C [Ampyrone],1 (inactive)
10,Clc1ccc(CSC(Cn2ccnc2)c2ccc(Cl)cc2Cl)cc1 (centres undefined) [Sulconazole nitrate],1.08 (inactive)
11,NCc1ccccc1CC(=O)N[C@@H]1C(=O)N2C(C(=O)O)=C(CSc3nnnn3CC(=O)O)CS[C@H]12 [Ceforanide],0.0189 (active)
12,CCCCN(CCCC)CCCOC(=O)c1ccc(N)cc1 [Butacaine],0.998 (inactive)
13,O=S(=O)(O)CCS [Coenzyme M],1.06 (inactive)
14,NC[C@H]1O[C@H](O[C@H]2[C@H](O[C@@H]3O[C@H](CO)[C@@H](O)[C@H]3O)[C@@H](O)[C@H](N)C[C@@H]2N)[C@H](N)[C@@H](O)[C@@H]1O [Ribostamycin sulfate salt],0.812 (active)
15,CCN(CC)CCNC(=O)c1cc(Br)c(N)cc1OC [Bromopride],1.03 (inactive)
16,CCOC(=O)[C@H](CCc1ccccc1)N[C@@H](C)C(=O)N1Cc2ccccc2C[C@H]1C(=O)O [Quinapril hydrochloride],0.952 (inactive)
17,COC(=O)C1=C(C)NC(C)=C(C(=O)OC)C1c1ccccc1[N+](=O)[O-] [Nifedipine],0.998 (inactive)
18,CO[C@@]1(NC(=O)C(C(=O)O)c2ccc(O)cc2)C(=O)N2C(C(=O)O)=C(CSc3nnnn3C)CO[C@@H]21 (some centres undefined) [Moxalactam disodium salt],0.076 (active)
19,CN(C)CCC(c1ccccc1)c1ccccn1 (centres undefined) [Pheniramine maleate],0.999 (inactive)
